Test results as given in PubChem BioAssay.
Calls of active or inactive are those of the source.

Legend:
[1] = optical density shifts of acrAB sulA E. coli – strain DRC41, OD650, 48 h, E. coli filamentation inducer project, primary screen (AID 1152); settings: higher = more signal, called active from +8 up or from −8 down;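 note: E. coli MC1000 strain DRC41 lacking acrAB efflux pump and sulA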
[2] = probe aLefty1 binding on compound microarray – biochemical, small-molecule microarray, 635/667 nm fluorescence, primary screen (AID 1153); settings: higher = more signal;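 note: score merges spot fluorescence with signal-to-noise ratio from the scanned slide images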
[3] = plasmodial surface anion channel blockers, osmotic lysis – cell-based, P. falciparum Indochina, OD700, 1 h, primary screen (AID 1154); settings: P. falciparum Indochina infected RBC osmotic lysis, higher = more signal, called active from +8 up or from −8 down
[4] = plasmodial surface anion channel blockers, osmotic lysis – cell-based, P. falciparum Indochina, OD700, 2 h, primary screen (AID 1155);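 note: lysis reports solute entry through the parasite surface anion channel PSAC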; settings: P. falciparum Indochina infected erythrocytes, higher = more signal, called active from +8 up or from −8 down
[5] = changes in parasitized red cell lysis, either direction – P. falciparum Indochina, OD700, 3 h, PSAC antagonist project, primary screen (AID 1156); settings: P. falciparum-infected erythrocytes, osmotic lysis, higher = more signal, called active from +8 up or from −8 down
[6] = plasmodial surface anion channel blockers, osmotic lysis – cell-based, P. falciparum Indochina, OD700, 18 h, primary screen (AID 1157); settings: P. falciparum Indochina infected erythrocytes, osmotic lysis OD700, 18 h; higher = more signal, called active from +8 up or from −8 down
[7] = S6 kinase pathway phospho-S6 level changes – cell-based, A549, cytoblot, luminescence, serum-stimulated, primary screen (AID 1158); settings: 5 h, higher = more signal;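 note: serum-stimulated A549 lung adenocarcinoma cells; signal is phosphorylated S6 detected by cytoblot immunostaining with HRP secondary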
[8] = molecular target: NADPH oxidase 2 (Homo sapiens) (UniProt P04839); experiment: compounds shifting NOX2 Amplex Red fluorescence – cell-based, HEK293-NOX2, PMA-stimulated, NOX inhibitor project, primary screen (AID 1159); settings: 45 min, higher = more signal, called active from +8 up or from −8 down; note: test concentration not given here
[9] = molecular target: NADPH oxidase 4 (Homo sapiens) (UniProt Q9NPH5); experiment: compounds shifting NOX4 Amplex Red fluorescence – cell-based, HEK293-NOX4, tetracycline-induced, NOX inhibitor project, primary screen (AID 1160); settings: HEK293-NOX4, Amplex Red H2O2 fluorescence, 45 min; higher = more signal, called active from +8 up or from −8 down
[10] = molecular target: NADPH oxidase 5 (Homo sapiens) (UniProt Q96PH1); experiment: compounds shifting NOX5 Amplex Red fluorescence – cell-based, HEK293-NOX5, NOX inhibitor project, primary screen (AID 1161); settings: HEK293-NOX5, ionomycin, 45 min, higher = more signal
[11] = compound effects on lung adenocarcinoma cell viability – A549, calcein-AM fluorescence, 48 h, basal, profiling panel (AID 1162); settings: higher = more signal; note: test concentration not given here
[12] = compound effects on differentiated 3T3-L1 adipocyte viability – cell-based, 3T3-L1 adipocytes, calcein-AM fluorescence, 48 h, basal, profiling panel (AID 1163); settings: 3T3-L1 adipocytes viability, higher = more signal; note: test concentration not given here
[13] = compound effects on hepatocellular carcinoma cell viability – HepG2, calcein-AM fluorescence, 48 h, basal, profiling panel (AID 1164); settings: higher = more signal; note: test concentration not given here
[14] = compound effects on multiple myeloma cell viability – MM1S, calcein-AM fluorescence, 48 h, basal, profiling panel (AID 1165); settings: higher = more signal;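 note: viability of MM1S multiple myeloma cells under basal unstimulated conditions; test concentration not given here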
[15] = calcein-AM signal in unstimulated myeloma cells – cell-based, calcein-AM fluorescence, 48 h, PK04 Diversity Set, profiling panel (AID 1166); settings: RPMI8226 myeloma viability, higher = more signal;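 note: cells grown under basal conditions without added stimulus; test concentration not given here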
[16] = JC-1 mitochondrial signal, unstimulated HepG2 cells – cell-based, JC-1 fluorescence, 24 h, 100 nL compound, profiling panel (AID 1167); settings: HepG2 mitochondrial potential, higher = more signal; note: test concentration not given here
[17] = JC-1 mitochondrial signal, unstimulated adipocytes – cell-based, JC-1 fluorescence, 3T3-L1 adipocytes, 24 h, 100 nL compound, profiling panel (AID 1168); settings: JC-1 mitochondrial fluorescence, higher = more signal, called active from +8 up or from −8 down; note: test concentration not given here
[18] = JC-1 mitochondrial signal, unstimulated myeloma cells – cell-based, JC-1 fluorescence, RPMI8226, 24 h, 100 nL compound, profiling panel (AID 1169); settings: JC-1 mitochondrial potential fluorescence, higher = more signal; note: test concentration not given here
[19] = JC-1 mitochondrial signal, unstimulated MM1S myeloma – cell-based, JC-1 fluorescence, 24 h, 100 nL compound, profiling panel (AID 1170); settings: MM1S mitochondrial potential, higher = more signal; note: test concentration not given here
[20] = resazurin metabolic signal in A549 cells – cell-based, resazurin fluorescence, 24 h, PK04 Diversity Set, profiling panel (AID 1171); settings: A549 viability, higher = more signal, called active from +8 up or from −8 down; note: test concentration not given here

Sequence of NADPH oxidase 2 (Homo sapiens) (P04839 whole entry, looked up): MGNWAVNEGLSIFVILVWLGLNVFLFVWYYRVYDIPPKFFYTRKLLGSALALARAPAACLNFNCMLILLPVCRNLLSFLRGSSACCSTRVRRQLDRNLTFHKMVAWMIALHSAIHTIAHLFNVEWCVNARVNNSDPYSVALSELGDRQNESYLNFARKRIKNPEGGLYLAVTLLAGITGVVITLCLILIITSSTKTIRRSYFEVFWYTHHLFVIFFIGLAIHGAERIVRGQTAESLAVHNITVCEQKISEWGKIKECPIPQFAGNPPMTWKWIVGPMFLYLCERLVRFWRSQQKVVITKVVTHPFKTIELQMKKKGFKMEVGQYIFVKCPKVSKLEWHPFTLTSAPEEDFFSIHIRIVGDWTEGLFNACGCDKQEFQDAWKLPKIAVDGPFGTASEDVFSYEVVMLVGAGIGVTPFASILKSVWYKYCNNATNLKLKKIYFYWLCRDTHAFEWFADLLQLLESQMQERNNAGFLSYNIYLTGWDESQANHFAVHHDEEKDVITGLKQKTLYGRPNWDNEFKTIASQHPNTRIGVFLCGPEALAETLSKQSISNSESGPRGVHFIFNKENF
Sequence of NADPH oxidase 5 (Homo sapiens) (Q96PH1 whole entry, looked up): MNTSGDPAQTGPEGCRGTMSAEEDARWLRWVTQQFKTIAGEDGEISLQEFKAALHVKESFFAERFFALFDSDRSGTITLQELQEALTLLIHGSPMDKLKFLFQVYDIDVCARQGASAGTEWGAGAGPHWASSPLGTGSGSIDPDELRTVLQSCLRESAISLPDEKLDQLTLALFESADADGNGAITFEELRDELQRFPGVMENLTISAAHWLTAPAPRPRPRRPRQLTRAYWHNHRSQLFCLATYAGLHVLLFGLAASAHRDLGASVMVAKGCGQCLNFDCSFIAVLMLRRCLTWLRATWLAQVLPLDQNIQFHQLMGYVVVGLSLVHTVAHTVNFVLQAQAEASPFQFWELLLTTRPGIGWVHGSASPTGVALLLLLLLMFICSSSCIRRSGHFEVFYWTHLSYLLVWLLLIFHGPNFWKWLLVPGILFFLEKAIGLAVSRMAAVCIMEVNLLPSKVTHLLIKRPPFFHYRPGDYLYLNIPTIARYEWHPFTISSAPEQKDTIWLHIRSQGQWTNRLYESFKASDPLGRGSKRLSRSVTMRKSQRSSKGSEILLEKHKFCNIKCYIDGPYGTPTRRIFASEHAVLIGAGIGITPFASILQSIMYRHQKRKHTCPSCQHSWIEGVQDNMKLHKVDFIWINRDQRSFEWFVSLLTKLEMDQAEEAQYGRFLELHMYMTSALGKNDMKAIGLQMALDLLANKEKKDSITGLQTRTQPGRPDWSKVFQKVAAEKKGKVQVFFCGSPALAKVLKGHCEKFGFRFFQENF
Sequence of NADPH oxidase 4 (Homo sapiens) (Q9NPH5 whole entry, looked up): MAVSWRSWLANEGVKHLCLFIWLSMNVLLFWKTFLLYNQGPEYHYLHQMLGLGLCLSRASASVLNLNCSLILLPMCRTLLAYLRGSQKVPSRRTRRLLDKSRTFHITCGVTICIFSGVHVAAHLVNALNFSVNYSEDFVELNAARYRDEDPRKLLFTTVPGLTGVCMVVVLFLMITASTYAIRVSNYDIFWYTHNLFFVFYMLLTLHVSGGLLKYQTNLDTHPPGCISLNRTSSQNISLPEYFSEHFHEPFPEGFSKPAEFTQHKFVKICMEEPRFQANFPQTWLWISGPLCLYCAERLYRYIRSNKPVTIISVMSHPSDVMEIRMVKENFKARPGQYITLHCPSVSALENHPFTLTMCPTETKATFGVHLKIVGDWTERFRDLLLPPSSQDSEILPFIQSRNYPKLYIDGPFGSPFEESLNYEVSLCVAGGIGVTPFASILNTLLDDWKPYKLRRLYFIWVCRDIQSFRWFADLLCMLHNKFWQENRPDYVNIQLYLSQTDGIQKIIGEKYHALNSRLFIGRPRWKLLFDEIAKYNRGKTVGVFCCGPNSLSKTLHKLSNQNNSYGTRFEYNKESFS

SMILES	z-score [1]	composite z-score [2]	z-score [3]	z-score [4]	z-score [5]	z-score [6]	z-score [7]	z-score [8]	z-score [9]	z-score [10]	z-score [11]	z-score [12]	z-score [13]	z-score [14]	z-score [15]	z-score [16]	z-score [17]	z-score [18]	z-score [19]	z-score [20]
CN(C)CCCCNC(=O)[C@H]1C[C@H]2C(=O)N[C@@H](CCCCN(C)C)C(=O)N2[C@H]1c1cccc(OCCO)c1	0.357 (inactive)	-0.546	0.72 (inactive)	-0.0174 (inactive)	-0.71 (inactive)	-0.0919 (inactive)	-0.518	0.731 (inactive)	0.756 (inactive)	-0.151	-0.317	0.0593	-0.269	-0.0355	0.495	0.13	0.429 (inactive)	0.426	0.23	0.471 (inactive)
COc1ccc([Si](C)(C)[C@@H]2[C@@H](CCO)O[C@]3(C(=O)N(Cc4cccc(N5C(=O)c6cccc7cccc5c67)c4)c4ccccc43)[C@H]2C)cc1	-0.21 (inactive)	0.0449	3.33 (inactive)	3.66 (inactive)	-0.0486 (inactive)	2.34 (inactive)	0.0181	0.498 (inactive)	0.86 (inactive)	2.42	-1.03	0.421	-3.42	-1.32	-4.25	-0.543	0.145 (inactive)	-1.05	-1.77	-2.26 (inactive)
C=CCOC(=O)[C@@H]1[C@H]2C(=O)O[C@H](c3ccccc3)[C@H](c3ccccc3)N2[C@H](c2ccc(OCCOC(=O)[C@H]3C[C@H]4C(=O)N[C@@H](CCCC[N+](C)(C)C)C(=O)N4[C@H]3c3ccc(O)cc3)cc2)[C@@]12C(=O)Nc1ccc(I)cc12	-0.451 (inactive)	0.113	2.42 (inactive)	1.57 (inactive)	0.511 (inactive)	0.792 (inactive)	-0.281	1.4 (inactive)	1.06 (inactive)	1.24	-0.105	-1.19	-0.591	-0.477	-0.362	-2.03	0.178 (inactive)	-0.275	-1.13	-0.173 (inactive)
COc1ccc([Si](C)(C)[C@@H]2[C@@H](CC(=O)N3CCC[C@H]3CO)O[C@]3(C(=O)N(Cc4ccc(N5C(=O)c6cccc7cccc5c67)cc4)c4ccccc43)[C@H]2C)cc1	1.13 (inactive)	-0.0984	5.77 (inactive)	1.71 (inactive)	1.06 (inactive)	0.918 (inactive)	0.486	3.1 (inactive)	1.37 (inactive)	4.38	-1.22	1.43	-2.94	-2.75	-4.35	-1.18	-0.209 (inactive)	-1.01	-2.21	-3.19 (inactive)
CC(C)CCC[C@@H](C)[C@H]1CC[C@@]2(C)C3=C(CC[C@]12C)[C@@]1(C)CC[C@H](OC(=O)c2ccc(Br)cc2)C(C)(C)C1CC3 (stereo not given in full)	3.37 (inactive)	-0.0559	-0.571 (inactive)	-0.957 (inactive)	-0.149 (inactive)	-2.39 (inactive)	1.62	-1.07 (inactive)	0.175 (inactive)	0.929	0.986	0.889	2.04	0.109	-0.269	1.14	0.599 (inactive)	0.717	-0.902	-0.255 (inactive)
Cc1ccc(S[C@]2(C(=O)NCC(F)(F)F)CC(=O)N(Cc3ccccc3)[C@@H]2c2ccc(CO)cc2)cc1	-0.009 (inactive)	0.0413	1.6 (inactive)	-0.821 (inactive)	1.56 (inactive)	-1.73 (inactive)	1.98	-0.599 (inactive)	0.488 (inactive)	-1.68	0.149	0.787	-0.479	0.0646	-1.28	0.0177	-0.291 (inactive)	0.871	-0.686	0.42 (inactive)
COCCOC(=O)N1C(=O)[C@@]2(c3cc(C#CCC(C(=O)OC)C(=O)OC)ccc31)[C@H](c1ccc(OCCO)cc1)N1[C@H](c3ccccc3)[C@H](c3ccccc3)OC(=O)[C@H]1[C@@H]2C(=O)N1CCN(c2ncccn2)CC1	1.89 (inactive)	0.297	6.55 (inactive)	1.35 (inactive)	0.14 (inactive)	-0.0311 (inactive)	1.72	-0.105 (inactive)	-1.13 (inactive)	-4.4	-0.828	1.2	-0.709	-0.0585	-1.07	-0.49	0.436 (inactive)	-0.262	-1.53	1.83 (inactive)
C=C1C2CC3C(=C4C(CO[C@@H]4[C@H]4CCCN4S(=O)(=O)c4ccccc4[N+](=O)[O-])C4C(=O)N(C)C(=O)C34)CC2C(=O)N1C (stereo not given in full)	-0.523 (inactive)	-0.147	4.07 (inactive)	0.0975 (inactive)	-0.513 (inactive)	-0.0387 (inactive)	0.0973	0.228 (inactive)	0.569 (inactive)	0.751	-0.704	0.332	-0.0708	-3.31	-1.28	-1.83	-0.543 (inactive)	0.485	-0.347	-0.123 (inactive)
COC(=O)C1(Cc2ccccc2)C=C2C(=C(C(C)C)C(=O)C2C)CN1 (stereo not given)	-1.72 (inactive)	0.276	2.03 (inactive)	0.326 (inactive)	1.42 (inactive)	0.592 (inactive)	0.128	-0.862 (inactive)	-5.34 (inactive)	-4.04	-0.859	0.575	-1.75	-1.89	-1.53	-1	-1.76 (inactive)	0.838	0.0816	-1.33 (inactive)
